# The source made the active and inactive calls. How the source made its calls: active means hit-call score of the fitted dose curve at least 0.9, where 1 is the maximum; inactive means score below 0.9.
# Read-out: Interleukin-8 (IL8), CXCL8 (gene 3576)
# Assay: BSK_BE3C_IL8: BioMAP Diversity Plus: BE3C Assay for Interleukin-8 (IL8) Biomarker Activity (AID 2284280)
# Settings: primary human bronchial epithelial cells
# Description: BSK_BE3C is a cell-based, multiplexed-readout assay that uses bronchial epithelial cell, a human lung primary cell, with measurements taken at 24 hours after chemical dosing in a 96-well plate.BSK_BE3C_IL8 is an assay component measured in the BSK_BE3C assay. It measures IL-8 antibody related to regulation of gene expression using ELISA technology.Data from the assay component BSK_BE3C_IL8 was analyzed at the endpoint, BSK_BE3C_IL8, in the positive analysis fitting direction relative to DMSO as the negative control and baseline of activity. Using a type of binding reporter, gain or loss-of-signal activity can be used to understand protein changes. To generalize the intended target to other relatable targets, this assay endpoint is annotated to the 'cytokine' intended target family, where the subfamily is 'interleukins'.
# The levels of cell surface (or secreted, indicated by the prefix "s") biomarker endpoints were measured by ELISA. Overt cytotoxicity to cells in confluent adherent cultures (all systems other than the BT system) was assessed by measuring total protein levels using sulforhodamine B (SRB) staining in parallel cultures at the time of biomarker measurements, indicated as SRB endpoints. For proliferation assays for adherent cell types, individual cell types are cultured at sub-confluence and relative cell numbers quantified by SRB staining at time points optimized for each system (48 h: 3C and CASM3C systems; 72 h: BT and HDF3CGF systems; 96 h: SAg system). SRB was performed by staining cells with 0.1% SRB after fixation with 10% TCA and reading wells at 560 nm.Viability and proliferation of PBMC (T cells) was quantified by Alamar Blue reduction for the SAg and BT systems. For PBMC viability (referred to as PBMC Cytotoxicity within the assay endpoint names), cells were plated (75,000/well in a 96-well plate) and then chemical samples added for 1 h before addition of activators, SEB and TSST-1 (20 ng/mL final concentration each). Cells were incubated for 90 h. Then, Alamar Blue (20 uL/well) (Invitrogen, Cat DAL1100) was added for 6 h, and the plates were read with a fluorescence microplate reader at 546/580 nm (excitation/emission). For PBMC proliferation, cells were plated and activated as above but incubated for only 16 h prior to addition of Alamar Blue. Plates were read after 6 h.
row,SMILES,outcome
1,COP(=O)(CCC(=O)NCO)OC,inactive
2,O=C(O)C(F)(F)OC(F)(F)C(F)(F)OC(F)(F)F,inactive
3,OCC(F)(F)OC(F)(F)C(F)(F)OC(F)(F)CO,inactive
4,NC(=O)C(F)(F)C(F)(F)F,inactive
5,CC(O)C(F)(F)C(F)(F)F (stereo not given),inactive
6,OCC(F)(F)OC(F)(F)C(F)(F)OC(F)(F)C(F)(F)OC(F)(F)F,inactive
7,O=C(O)C=CC(F)(C(F)(F)F)C(F)(F)F,inactive
8,O=C(O)C(F)(OC(F)(F)C(F)(F)C(F)(F)F)C(F)(F)F (stereo not given),inactive
9,O=S(=O)(F)C(F)(F)C(F)(F)C(F)(F)C(F)(F)C(F)(F)C(F)(F)C(F)(F)C(F)(F)F,inactive
10,COC(=O)C(F)(F)C(F)(F)OC(F)(C(F)(F)F)C(F)(F)OC(F)=C(F)F (stereo not given),inactive
11,C=CC(=O)OCC(F)(F)C(F)F,inactive
12,O=C(O)C(F)(F)C(F)(F)C(=O)O,inactive
13,FC(F)(F)C(F)(C(F)(F)F)C(F)(F)C(F)(F)CC1CO1 (stereo not given),inactive
14,OCC(F)(F)OC(F)(F)C(F)(F)OC(F)(F)C(F)(F)OC(F)(F)CO,inactive
15,O=C(O)C(F)(F)OC(F)(F)C(F)(F)OC(F)(F)C(=O)O,inactive

# Reference: PubChem BioAssay (EPA / NIEHS)
